# Compound activity as filed in PubChem.
# Giardia kill: Giardia lamblia killing | Giardia lamblia trophozoite viability | activity change, % at 7.66 µM, hits read low | 340,000 compounds, 0.15% hits; in the data active means activity change below about -80%; inconclusive means between about -30% and that limit;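 further: parasites exposed to compound for two days anaerobically before the ATP read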
#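 Viability, read as ATP luminescence: trophozoites at 100 cells/well, compound added, 48 hrs anaerobic at 37 deg C, then 15-30 min room-temperature development before reading.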
# B2AR arrestin: beta2AR (human) beta-arrestin recruitment activity | beta-arrestin recruitment to beta2AR, cell-based reporter | Potency, µM (series often up to 46.1 µM), actives largely listed as activators | 330,000 compounds, 0.02% hits | AID 492947; further: nearly all actives have a fitted effect of over 65% in size
# p53 reactivation: mutant p53 re-activation in reporter cells; 320,000 compounds, 0.063% hits; Potency, µM (series often up to 92.2 µM), hits mostly activators; H1299 p53-A138V BP100-luciferase reporter, luminescence, 24 h; AID 504706; further: nearly all actives have a fitted effect of over 45% in size
#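 H1299 (p53-null), stable ts p53-A138V + BP100-Luc; 1000 cells/well, Opti-MEM/10% FBS; cpd 4 pt, 1:5; 24 h, 37 deg C, 5% CO2; detection reagent 10 min RT; luminescence.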
# uPA surface inh: inhibitors of cell surface uPA generation; cell surface uPA generation assay, qHTS; Potency, µM (titrated, usually from 38.3 µM), hits mostly inhibitors; 330,000 compounds, 0.31% hits; AID 540303; active means well fitted inhibition curve with a large enough effect; inconclusive means small, poorly fitted or top-dose-only effect; inactive means no such curve, though single readings can be large or run the other way; tested in mouse RAW 264.7 cells; further: nearly all actives have a fitted effect of over 55% in size
# Mito fusion act: blocks mitochondrial division or promotes mitochondrial fusion; S. cerevisiae fusion-defective mutant growth rescue, CellTiterGlo 48 h; Potency, µM (top dose mostly 46.1 µM), usual class: activators; 320,000 compounds, 0.23% hits; further: nearly all actives have a fitted effect of over 45% in size
#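 S. cerevisiae fusion-defective temperature-sensitive mutants (e.g. fzo1-1, mgm1-5) grown 48 h at 37C in YPEG (ethanol/glycerol non-fermentable) medium with 23 nl compound per well; growth rescue read as CellTiterGlo luminescence.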
# ClpP mod: qHTS Assay for Activators of ClpP. ATP-dependent Clp protease proteolytic subunit (Bacillus subtilis (strain 168)), P80244. purified B. subtilis ClpP, FRET peptide cleavage, 20 min. Potency, µM (top dose mostly 57.5 µM). 340,000 compounds, 1.9% hits. AID 651965, 2013; active means well fitted falling curve with a large enough effect; inconclusive means small, poorly fitted or top-dose-only effect; inactive means no such curve, though single readings can be large or run the other way; further: the source files actives as falling curves though it sought activators and does not explain the sign; nearly all actives have a fitted effect of over 65% in size
# Target sequence (P80244 whole entry, looked up): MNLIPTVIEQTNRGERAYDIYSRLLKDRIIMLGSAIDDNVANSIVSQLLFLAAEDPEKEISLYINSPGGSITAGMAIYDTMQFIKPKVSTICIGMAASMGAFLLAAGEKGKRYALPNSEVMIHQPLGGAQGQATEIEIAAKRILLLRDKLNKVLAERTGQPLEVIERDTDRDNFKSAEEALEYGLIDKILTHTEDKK
#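 FRET quenching reversal measured ClpP activation: 10 microg/mL B. subtilis ClpP at pH 8 with the FRET-FV decapeptide, read at 430 nm after 320 nm excitation. The 20-min minus 0-min signal was scaled between DMSO/no-enzyme wells and ADEP (5.8 microM final).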
# A number is an active result; 0 = inactive; ? = inconclusive; - = no result given. Most compounds without a hit are left out; they make up all but 2.1% or so of the library. Unless noted, the call rests on the fitted dose curve; in most records, active means well fitted curve in the direction sought with a large enough effect; inconclusive means small, poorly fitted or top-dose-only effect, or another doubt; inactive means no such curve, though single readings can be large; an effect the other way counts as inactive or inconclusive.
SMILES,Giardia kill,B2AR arrestin,p53 reactivation,uPA surface inh,Mito fusion act,ClpP mod
COC(=O)c1cc(COc2ccc3oc(C)c(C(=O)OC(C)C)c3c2)c(C)o1,0,0,0,0,0,2.5µM
Cc1ccc(S(=O)(=O)/N=C(\N)Nc2nc(C)c3ccc(C)cc3n2)cc1,0,0,0,?,0,?
COc1ccc(/C=C2\SC(=NCc3ccccc3)NC2=O)cc1,0,0,0,0,0,22.4µM
COc1ccc(NC(=O)CN2C(=O)CCn3nc(-c4cccn4C)cc32)cc1Cl,-,-,-,-,-,0
CN1CCCC1=Nc1ccccc1,-,-,-,-,-,0
Cc1cc(C)cc(NC(=O)CSc2oc(-c3cccs3)nc2S(=O)(=O)c2ccc(Br)cc2)c1,-,-,-,-,-,0
COCc1cc(C)[nH]c(=O)c1C#N,0,0,?,0,0,2.8µM
Cc1ccc(-n2ncc(C(=O)Nc3cc(Cl)cc(Cl)c3)c2C2CCNCC2)cc1C,?,0,0,11µM,0,0
CN(C)CCCNc1cc(O)c2ncccc2c1,0,0,0,4µM,0,-
CC(=O)OCC1OC(n2ccc3ccccc32)C(OC(C)=O)C(OC(C)=O)C1OC(C)=O (centres undefined),0,0,0,0,0,0
CCN1CCN(C(=O)Cn2c(-c3cccs3)cc3ccccc32)CC1,-,-,-,-,-,31.6µM
CC1CCN(c2nc3ccccc3nc2SCC(=O)Nc2ccccc2C(C)C)CC1,-,-,-,-,-,0
COCCn1cc(C(=O)NCCCN2CCC(C)CC2)c2c3ccccc3n(C)c2c1=O,0,0,0,-,0,32µM
CC(=O)c1ccc(N2CCN(c3ncccn3)CC2)cc1,0,0,?,0,25µM,-
Fc1ccccc1N1CC(c2ccccc2)C(c2cccs2)=N1 (centres undefined),0,0,0,0,0,15.8µM
COc1ccc(S(=O)(=O)NCc2ccco2)cc1C(=O)N1CCOCC1,0,0,0,0,0,-
COc1ccc(C2N(Cc3ccccc3)CC(=O)N2/N=C(\C)c2ccccc2)cc1 (centres undefined),0,0,0,0,0,16µM
COc1cc(-c2n[nH]c(=O)o2)cc(OC)c1OC,0,0,0,0,0,16µM
O=C(COC(=O)c1cc2ccccc2oc1=O)c1cccc([N+](=O)[O-])c1,0,0,0,0,0,32µM
CCN(CC)CCCNC(=O)c1cn(C)c(=O)c2c1c1ccccc1n2C,0,0,0,0,0,0
O=C(COc1coc(CN2CCN(c3ccccc3F)CC2)cc1=O)Nc1ccccc1,0,0,0,0,0,-
Cc1cc(C)n2nc(SCC(=O)N3CCc4ccccc43)nc2n1,0,0,0,0,35µM,0
Cc1cc(C)c(S(=O)(=O)Nc2cc(-c3cn4ccccc4n3)ccc2C)cc1C,-,-,-,-,-,0
C/C=C(/C)C(=O)OC1c2c(ccc3ccc(=O)oc23)OC(C)(C)C1OC(C)=O (centres undefined),0,0,0,0,0,15.8µM
C/C=C/c1ccc(O)c(OC)c1,0,0,0,0,0,0
SMILES,Giardia kill,B2AR arrestin,p53 reactivation,uPA surface inh,Mito fusion act,ClpP mod
CCCCNC(=S)N(Cc1c(C)noc1C)c1ccccc1,0,0,0,0,0,4µM
CN1CCN(C(=O)Cn2c(-c3cccs3)cc3cc(Cl)ccc32)CC1,-,-,-,-,-,32µM
C/C(=N\NC(=O)COc1ccccc1)c1cccs1,0,0,?,0,0,25µM
O=C(O)c1cccc(-n2cc(-c3cccc(C(F)(F)F)c3)cn2)c1,0,0,-,0,15.8µM,0
COCCOC(=O)c1c(C)oc2ccc(OC(=O)c3ccco3)cc12,0,0,0,0,?,0
COC(=O)c1ccc(-n2c(C)cc(-c3csc(NC(=O)c4ccc(S(=O)(=O)N(C)C)cc4)n3)c2C)cc1,0,0,0,0,0,0
Cc1nc2c(C(=O)NCCc3ccccc3)c[nH]n2c(=O)c1Cl,0,0,0,-,0,?
COc1ccc(-n2cc(-c3ccccc3)[nH]c2=S)cc1,0,0,?,0,0,14µM
